{
  "source": "PubChem BioAssay AID1159580",
  "about": "(chemical genetic matrix, 2015)",
  "test": "chemical genetic growth profiling, strain panel (AID 1159580);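 further: tested at 20 µM; growth read once vehicle control cultures reached saturation at 30 °C; 1 = growth at the plate median or of vehicle wells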",
  "details": "S. cerevisiae deletion strains, growth OD",
  "note": "Several values for one entry are separate records, joined by “and”; a condition that tells them apart may be missing. Equal values may be shown once. In all, about 5,500 compounds went through this assay and about 2,000 (36%) were called active. About 18% were inconclusive and are not listed. This is one part of the list. A number with no mark means an inactive call. No stated cut-off is given here; in the data, active means normalized growth mostly below about 0.91 (no sharp cut-off); inconclusive means no clear call, values can overlap the other calls; inactive means mostly above about 0.92.",
  "data": [
    {"smiles": "CCCCNc1ccc(C(=O)OCCN(C)C)cc1", "values": [
      {"measurement": "normalized growth", "setting": "locus YAL013W, strain DEP1, stronger effect = lower value", "result": 1.01},
      {"measurement": "normalized growth", "setting": "locus YAL021C, strain ccr4, stronger effect = lower value", "result": 0.978},
      {"measurement": "normalized growth", "setting": "locus YAL026C, strain drs2, stronger effect = lower value", "result": 1.02},
      {"measurement": "normalized growth", "setting": "locus YAL030W, strain snc1, stronger effect = lower value", "result": 0.999},
      {"measurement": "normalized growth", "setting": "locus YAL040C, strain CLN3, stronger effect = lower value", "result": 0.929},
      {"measurement": "normalized growth", "setting": "locus YBL061C, strain skt5, stronger effect = lower value", "result": 1.02},
      {"measurement": "normalized growth", "setting": "locus YBR009C, strain hhf1, stronger effect = lower value", "result": 0.978},
      {"measurement": "normalized growth", "setting": "locus YBR021W, strain FUR4, stronger effect = lower value", "result": 1.02},
      {"measurement": "normalized growth", "setting": "locus YBR023C, strain chs3, stronger effect = lower value", "result": 1.01},
      {"measurement": "normalized growth", "setting": "locus YBR171W, strain sec66, stronger effect = lower value", "result": 1.02},
      {"measurement": "normalized growth", "setting": "locus YBR229C, strain ROT2, stronger effect = lower value", "result": 1.01},
      {"measurement": "normalized growth", "setting": "locus YBR231C, strain swc5, stronger effect = lower value", "result": 1},
      {"measurement": "normalized growth", "setting": "locus YBR279W, strain paf1, stronger effect = lower value", "result": 1.01},
      {"measurement": "normalized growth", "setting": "locus YCL011C, strain gbp2, stronger effect = lower value", "result": 1.03},
      {"measurement": "normalized growth", "setting": "locus YCL016C, strain dcc1, stronger effect = lower value", "result": 1.02},
      {"measurement": "normalized growth", "setting": "locus YCL029C, strain bik1, stronger effect = lower value", "result": 1.01},
      {"measurement": "normalized growth", "setting": "locus YCL061C, strain MRC1 (second series), stronger effect = lower value", "result": 1.01},
      {"measurement": "normalized growth", "setting": "locus YCL069W, strain vba3, stronger effect = lower value", "result": 1.01},
      {"measurement": "normalized growth", "setting": "locus YCR088W, strain abp1, stronger effect = lower value", "result": 1.01},
      {"measurement": "normalized growth", "setting": "locus YDL005C, strain med2, stronger effect = lower value", "result": 1.01},
      {"measurement": "normalized growth", "setting": "locus YDL035C, strain GPR1, stronger effect = lower value", "result": 1.01},
      {"measurement": "normalized growth", "setting": "locus YDL040C, strain nat1, stronger effect = lower value", "result": 1.01},
      {"measurement": "normalized growth", "setting": "locus YDL074C, strain BRE1, stronger effect = lower value", "result": 1.02},
      {"measurement": "normalized growth", "setting": "locus YDL101C, strain DUN1, stronger effect = lower value", "result": 1.01},
      {"measurement": "normalized growth", "setting": "locus YDL134C, strain PPH21, stronger effect = lower value", "result": 1.01},
      {"measurement": "normalized growth", "setting": "locus YDL185W, strain tfp1, stronger effect = lower value", "result": 1.02},
      {"measurement": "normalized growth", "setting": "locus YDL192W, strain arf1, stronger effect = lower value", "result": 1.01},
      {"measurement": "normalized growth", "setting": "locus YDR001C, strain nth1, stronger effect = lower value", "result": 1.01},
      {"measurement": "normalized growth", "setting": "locus YDR069C, strain doa4, stronger effect = lower value", "result": 0.991},
      {"measurement": "normalized growth", "setting": "locus YDR101C, strain arx1, stronger effect = lower value", "result": 1.01},
      {"measurement": "normalized growth", "setting": "locus YDR137W, strain rgp1, stronger effect = lower value", "result": "1.17 [resistant] (active)"},
      {"measurement": "normalized growth", "setting": "locus YDR150W, strain NUM1, stronger effect = lower value", "result": 1.01},
      {"measurement": "normalized growth", "setting": "locus YDR159W, strain sac3, stronger effect = lower value", "result": 1.01},
      {"measurement": "normalized growth", "setting": "locus YDR162C, strain NBP2, stronger effect = lower value", "result": 0.998},
      {"measurement": "normalized growth", "setting": "locus YDR195W, strain ref2", "result": 0.952},
      {"measurement": "normalized growth", "setting": "locus YDR297W, strain sur2, stronger effect = lower value", "result": 1.02},
      {"measurement": "normalized growth", "setting": "locus YDR318W, strain mcm21, stronger effect = lower value", "result": 1.02},
      {"measurement": "normalized growth", "setting": "locus YDR334W, strain swr1, stronger effect = lower value", "result": 1.04},
      {"measurement": "normalized growth", "setting": "locus YDR335W, strain msn5, stronger effect = lower value", "result": 1.04},
      {"measurement": "normalized growth", "setting": "locus YDR363W, strain ESC2, stronger effect = lower value", "result": 1.01},
      {"measurement": "normalized growth", "setting": "locus YDR388W, stronger effect = lower value", "result": 1.02},
      {"measurement": "normalized growth", "setting": "locus YDR392W, strain spt3, stronger effect = lower value", "result": 1.09},
      {"measurement": "normalized growth", "setting": "locus YDR502C, strain sam2, stronger effect = lower value", "result": 1},
      {"measurement": "normalized growth", "setting": "locus YEL003W, strain gim4, stronger effect = lower value", "result": 1.01},
      {"measurement": "normalized growth", "setting": "locus YEL037C, strain rad23, stronger effect = lower value", "result": 1.02},
      {"measurement": "normalized growth", "setting": "locus YEL061C, strain CIN8 (second series), stronger effect = lower value", "result": 1.02},
      {"measurement": "normalized growth", "setting": "locus YEL061C, strain CIN8, stronger effect = lower value", "result": 1.01},
      {"measurement": "normalized growth", "setting": "locus YER002W, strain NOP16, stronger effect = lower value", "result": 0.995},
      {"measurement": "normalized growth", "setting": "locus YER015W, strain faa2, stronger effect = lower value", "result": 1.01},
      {"measurement": "normalized growth", "setting": "locus YER016W, strain bim1, stronger effect = lower value", "result": 1.02},
      {"measurement": "normalized growth", "setting": "locus YER110C, stronger effect = lower value", "result": 1.02},
      {"measurement": "normalized growth", "setting": "locus YER111C, strain swi4, stronger effect = lower value", "result": 1.01},
      {"measurement": "normalized growth", "setting": "locus YER155C, strain BEM2 (second series), stronger effect = lower value", "result": 0.95},
      {"measurement": "normalized growth", "setting": "locus YER155C, strain BEM2, stronger effect = lower value", "result": 0.999},
      {"measurement": "normalized growth", "setting": "locus YER167W, strain BCK2, stronger effect = lower value", "result": 1.01},
      {"measurement": "normalized growth", "setting": "locus YFR010W, strain ubp6, stronger effect = lower value", "result": 0.991},
      {"measurement": "normalized growth", "setting": "locus YGL078C, strain dbp3, stronger effect = lower value", "result": 1.02},
      {"measurement": "normalized growth", "setting": "locus YGL086W, strain mad1, stronger effect = lower value", "result": 0.997},
      {"measurement": "normalized growth", "setting": "locus YGL167C, strain pmr1, stronger effect = lower value", "result": 1.01},
      {"measurement": "normalized growth", "setting": "locus YGL173C, strain kem1, stronger effect = lower value", "result": 1},
      {"measurement": "normalized growth", "setting": "locus YGL227W, strain vid30, stronger effect = lower value", "result": 1.01},
      {"measurement": "normalized growth", "setting": "locus YGL240W, strain doc1, stronger effect = lower value", "result": 1.01},
      {"measurement": "normalized growth", "setting": "locus YGL248W, strain PDE1, stronger effect = lower value", "result": 0.998},
      {"measurement": "normalized growth", "setting": "locus YGL253W, strain hxk2, stronger effect = lower value", "result": 1.03},
      {"measurement": "normalized growth", "setting": "locus YGR078C, strain PAC10, stronger effect = lower value", "result": 1.01},
      {"measurement": "normalized growth", "setting": "locus YGR135W, strain pre9, stronger effect = lower value", "result": 1},
      {"measurement": "normalized growth", "setting": "locus YGR229C, strain SMI1, stronger effect = lower value", "result": 1.03},
      {"measurement": "normalized growth", "setting": "locus YGR252W, strain gcn5, stronger effect = lower value", "result": 0.915},
      {"measurement": "normalized growth", "setting": "locus YHR013C, strain ard1, stronger effect = lower value", "result": 0.993},
      {"measurement": "normalized growth", "setting": "locus YHR027C, strain rpn1, stronger effect = lower value", "result": 1.01},
      {"measurement": "normalized growth", "setting": "locus YHR030C, strain SLT2, stronger effect = lower value", "result": "1.01 and 0.96"},
      {"measurement": "normalized growth", "setting": "locus YHR079C, strain IRE1 (second series), stronger effect = lower value", "result": 1.02},
      {"measurement": "normalized growth", "setting": "locus YHR079C, strain IRE1, stronger effect = lower value", "result": 0.977},
      {"measurement": "normalized growth", "setting": "locus YHR094C, strain hxt1, stronger effect = lower value", "result": 1.02},
      {"measurement": "normalized growth", "setting": "locus YHR129C, strain ARP1, stronger effect = lower value", "result": 1},
      {"measurement": "normalized growth", "setting": "locus YHR142W, strain chs7, stronger effect = lower value", "result": 1.06},
      {"measurement": "normalized growth", "setting": "locus YHR200W, strain rpn10, stronger effect = lower value", "result": 1.02},
      {"measurement": "normalized growth", "setting": "locus YIL066C, strain RNR3, stronger effect = lower value", "result": 1.01},
      {"measurement": "normalized growth", "setting": "locus YIL073C, strain SPO22, stronger effect = lower value", "result": 1.04},
      {"measurement": "normalized growth", "setting": "locus YIL125W, strain kgd1, stronger effect = lower value", "result": 1.02},
      {"measurement": "normalized growth", "setting": "locus YIR030C, strain dcg1, stronger effect = lower value", "result": 1.02},
      {"measurement": "normalized growth", "setting": "locus YJL092W, strain hpr5, stronger effect = lower value", "result": 1.02},
      {"measurement": "normalized growth", "setting": "locus YJL095W, strain BCK1 (second series), stronger effect = lower value", "result": 1.02},
      {"measurement": "normalized growth", "setting": "locus YJL095W, strain BCK1, stronger effect = lower value", "result": "0.991 and 0.961"},
      {"measurement": "normalized growth", "setting": "locus YJL115W, strain asf1, stronger effect = lower value", "result": 1.03},
      {"measurement": "normalized growth", "setting": "locus YJL129C, strain trk1, stronger effect = lower value", "result": 1.01},
      {"measurement": "normalized growth", "setting": "locus YJL134W, strain LCB3, stronger effect = lower value", "result": 1},
      {"measurement": "normalized growth", "setting": "locus YJL154C, strain vps35, stronger effect = lower value", "result": 1.01},
      {"measurement": "normalized growth", "setting": "locus YJL164C, strain tpk1, stronger effect = lower value", "result": 0.996},
      {"measurement": "normalized growth", "setting": "locus YJL166W, strain qcr8, stronger effect = lower value", "result": 1.02},
      {"measurement": "normalized growth", "setting": "locus YJL168C, strain set2, stronger effect = lower value", "result": 1.02},
      {"measurement": "normalized growth", "setting": "locus YJL187C, strain SWE1 (second series), stronger effect = lower value", "result": 1.01},
      {"measurement": "normalized growth", "setting": "locus YJR043C, strain POL32, stronger effect = lower value", "result": 1.02},
      {"measurement": "normalized growth", "setting": "locus YJR066W, strain TOR1, stronger effect = lower value", "result": 0.926}
    ]}
  ]
}
